# ± gives the standard deviation of the averaged measurements.
# Legend:
# Test in all cases: cell viability (% of vehicle); higher = less cytotoxic
# Settings in all cases: 10 µM; 72 h
# HCI01 = tested on: HCI01 (cells of a triple-negative basal-like breast cancer xenograft)
# HCI03 = tested on: HCI03 (cells of an ER-positive luminal breast cancer xenograft)
# HCI09 = tested on: HCI09 (cells of a triple-negative luminal androgen receptor type breast cancer xenograft)
# HCI11 = tested on: HCI11 (cells of an ER-positive luminal breast cancer xenograft)
# HCI13 = tested on: HCI13 (cells of an ER-positive luminal breast cancer xenograft)
# HCI16 = tested on: HCI16 (cells of a triple-negative basal-like breast cancer xenograft)
# UCD52 = tested on: UCD52 (cells of a triple-negative basal-like breast cancer xenograft)
# WHIM2 = tested on: WHIM2 (cells of a triple-negative basal-like breast cancer xenograft)
# WHIM30 = tested on: WHIM30 (cells of a triple-negative basal-like breast cancer xenograft)
# 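Note: PDX cells carrying CMV promoter-driven luciferase, viability read as total photon flux per second by IVIS imaging following D-luciferin, vehicle control 0.1% DMSO.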
Compound,cell viability (HCI01),cell viability (HCI03),cell viability (HCI09),cell viability (HCI11),cell viability (HCI13),cell viability (HCI16),cell viability (UCD52),cell viability (WHIM2),cell viability (WHIM30)
Clc1ccc(CCC(Cn2ccnc2)Sc2c(Cl)cccc2Cl)cc1.O=[N+]([O-])O (configuration not stated) [Butoconazole nitrate],67.2 ± 44,99.5,36.7 ± 9.7,143,39.6 ± 1.4,186,74.6 ± 3.6,53.8 ± 16,190 ± 7.9
CCC1(O)CC2CN(CCc3c([nH]c4ccccc34)C(C(=O)OC)(c3cc4c(cc3OC)N(C)C3C(O)(C(=O)OC)C(OC(C)=O)C5(CC)C=CCN6CCC43C65)C2)C1.O=S(=O)(O)O (configuration not stated) [Vinblastine sulfate],127 ± 23,88.5,61 ± 26,102,40.1 ± 2.1,144,80.3 ± 1.4,76.8 ± 13,102 ± 19
NCC1OC(OC2C(N)CC(N)C(OC3OC(CO)C(O)C(N)C3O)C2O)C(O)C(O)C1O.O=S(=O)(O)O (configuration not stated) [Kanamycin Sulfate],106 ± 5.6,92.9,90.5 ± 16,96.7,120 ± 31,86.8,81.5 ± 0.83,80.1 ± 15,95.8 ± 11
CCc1ccc(CCOc2ccc(CC3SC(=O)NC3=O)cc2)nc1.Cl (configuration not stated) [Pioglitazone HCl],119 ± 6.9,129,93.7 ± 19,125,126 ± 2,102,116 ± 11,116 ± 13,182 ± 40
CC(C)c1nc(CN(C)C(=O)NC(CCN2CCOCC2)C(=O)NC(CCC(Cc2ccccc2)NC(=O)OCc2cncs2)Cc2ccccc2)cs1 (configuration not stated) [Cobicistat (GS-9350)],83.3 ± 3.6,74.2,53.3 ± 17,52.3,64.4 ± 11,128,67 ± 4.4,78.1 ± 3.2,96.6 ± 3.7
NC(CO)(CO)CO.O=C(c1ccccc1)c1ccc2n1CCC2C(=O)O (configuration not stated) [Ketorolac tromethamine salt],123 ± 15,174,146 ± 70,102,122 ± 26,131,145.6 ± 0.93,130 ± 15,116 ± 4.2
CCOC(=O)C(CCc1ccccc1)NC1CCc2ccccc2N(CC(=O)O)C1=O.Cl (configuration not stated) [Benazepril HCl],107 ± 11,159,130 ± 41,93.5,196 ± 40,161,130 ± 7.6,107 ± 13,170 ± 22
CC1(C)CCC(C)(C)c2cc(NC(=O)c3ccc(C(=O)O)cc3)ccc21 [Tamibarotene],108 ± 22,63.1,65.6 ± 45,95.9,73.8 ± 30,77.1,124 ± 10,98.1 ± 28,121 ± 9.1
